From ChEMBL document CHEMBL4513216, “Probing the Open Global Health Chemical Diversity Library for Multistage-Active Starting Points for Next-Generation Antimalarials” (ACS Infect Dis, 2020)
About 8,600 (12%) of roughly 69,000 compounds showed an effect of 50% or more. This excerpt belongs to a sample that is enriched for strong results.

Tested on: Plasmodium berghei
Assay: Screen against P. berghei liver stage (PbLuc), transformed with Luciferase, at 10uM
Assay type: functional, HepG2
Settings: tested at 10 uM

Point of comparison: `Cc1cccc(C(=O)NCCCN2CCc3ccccc3C2)c1C`, INHIBITION 21.5%. Against it:
- Cn1ccnc1CN1CCC(CNS(=O)(=O)c2cccnc2)C1 (configuration not stated) — higher, 58.3%
- Cn1ccnc1CCNS(=O)(=O)c1cccnc1 — higher, 38.6%
- O=C(Oc1ccccc1)N1CCC(CNS(=O)(=O)c2cccnc2)CC1 — lower, 18.2%
- O=C(c1ccco1)N1CCc2onc(Cn3cccn3)c2C1 — the same, 21.5%
- CCNC(=O)[C@@H]1C[C@@H](N)CN1Cc1ccc2cccc(Cl)c2n1 — lower, 11.9%
- CCNC(=O)[C@@H]1C[C@H](N)CN1Cc1ccc2cccc(Cl)c2n1 — higher, 35.4%
- CNC(=O)[C@@H]1C[C@@H](N)CN1Cc1ccc2cccc(OC)c2n1 — higher, 55.5%
- O=C1CC2(CCN(S(=O)(=O)c3cccs3)C2)CN1c1ccccc1 (configuration not stated) — lower, -0.104%
- CC(Cn1cccn1)NC(=O)N1CCN(Cc2ccsc2)CC1 (configuration not stated) — lower, 4.71%
- CCCN(Cc1cnn(C)c1)S(=O)(=O)c1ccc(F)c(C#N)c1 — lower, -32.4%
- O=C(c1cccnc1)N1CCN(c2ccc(-n3cccc3)nn2)CC1 — lower, 0.647%
- O=C(c1ccccc1F)N1CCN(c2ccc(-n3cccc3)nn2)CC1 — higher, 55.9%
- O=C(c1ccccc1F)N1CCN(c2ccc(-n3cccn3)nn2)CC1 — lower, 0.472%
- Cc1nc(N2CCN(C(=O)c3cccnc3)CC2)cc(-n2cccc2)n1 — higher, 32.4%
- Cc1cccc(C(=O)N2CCN(c3ccc(-n4cccc4)nn3)CC2)c1 — higher, 51.5%
- O=C(c1ccccn1)N1CCN(c2ccc(-n3cccc3)nn2)CC1 — higher, 27.6%
- COCC(=O)N1CCCC1c1nccnc1Nc1nc(C)cs1 (configuration not stated) — higher, 39.7%
- Cc1ccc(C(=O)O)cc1CNC(=O)CN1CC(C)(C)[C@@](C)(O)C1 — higher, 28.7%
- Cc1cnn(CC2CCCN2CC(=O)Nc2cc(C(C)C)no2)c1 (configuration not stated) — lower, -35.7%
- Cc1cc(F)ccc1CN1CCC(O)(CN2CCCCC2)C1 (configuration not stated) — lower, -10.4%
- CC(C)c1nccc(CN2CCCC(O)(CN(C)C)C2)n1 (configuration not stated) — lower, 7.92%
- OC1(CN2CCCC2)CCCN(Cc2cnc(-c3ccco3)nc2)C1 (configuration not stated) — higher, 61%
- CC(C)c1nccc(CN2CCC(O)(CN3CCCCC3)C2)n1 (configuration not stated) — higher, 32.5%
- OC1(CN2CCCC2)CCCN(Cc2ccc(F)cc2Cl)C1 (configuration not stated) — lower, 13.7%
- CC(C)c1nccc(CN2CCCC(O)(CN3CCCC3)C2)n1 (configuration not stated) — higher, 62%
- OC1(CN2CCCC2)CCCN(Cc2cnc(-c3ccccc3)nc2)C1 (configuration not stated) — higher, 45.7%
- CN(C)CC1(O)CCCN(Cc2cnc(-c3ccco3)nc2)CC1 (configuration not stated) — lower, 6.28%
- Cc1cc(F)ccc1CN1CCCC(O)(CN2CCCC2)C1 (configuration not stated) — higher, 55%
- O=C(Cc1cccnc1)N1CCC2(CCN(CC3CCCCC3)C2)CC1 — higher, 26.4%
- Cc1cc(C)cc(C(=O)N2CCCC3(CCCC(=O)N3C)C2)c1 (configuration not stated) — lower, -15.9%
- O=C(c1ccc(-n2ccnc2)cc1)N1CCCC(n2ccnc2)C1 (configuration not stated) — lower, 2.3%
- CC(C)(NS(C)(=O)=O)c1nc(-c2cccc(Cl)c2)no1 — lower, -4.83%
- CC=C(C)C(=O)NS(=O)(=O)c1ccc(C(F)(F)F)cc1 — lower, 13.2%
- CC1(C)CC(N(Cc2ccncc2)Cc2cccnc2)CC(C)(C)N1 — higher, 50.1%
- CC1(C)CC(N(Cc2cccnc2)Cc2cccc(F)c2)CC(C)(C)N1 — higher, 75.3%
- CC1(C)CC(N(Cc2cccnc2)Cc2cccnc2)CC(C)(C)N1 — higher, 64.9%
- Cc1nc[nH]c1CN(Cc1ccccc1)C1CC(C)(C)NC(C)(C)C1 — lower, 6.785%
- Cc1cccc(CN(Cc2cccnc2)C2CC(C)(C)NC(C)(C)C2)n1 — higher, 35.2%
- CC1(C)CC(N(Cc2ccccc2)Cc2cccnc2)CC(C)(C)N1 — higher, 65.4%
- CCCN(Cc1cccnc1)C1CC(C)(C)NC(C)(C)C1 — lower, 10%
- Cc1ccsc1CN(Cc1cccnc1)C1CC(C)(C)NC(C)(C)C1 — higher, 33.7%
- Cc1ccc(CN(Cc2ccccn2)C2CC(C)(C)NC(C)(C)C2)s1 — higher, 37%
- CC1(C)CC(N(Cc2ccccc2)Cc2c[nH]cn2)CC(C)(C)N1 — lower, 13.2%
- Cc1ccc(CN(Cc2cccnc2)C2CC(C)(C)NC(C)(C)C2)s1 — higher, 42.1%
- Cc1nc[nH]c1CN(Cc1ccc(F)cc1)C1CC(C)(C)NC(C)(C)C1 — higher, 42.4%
- COc1ccc(CNC2CCC3(CCC(=O)N3)CC2)cc1 (configuration not stated) — lower, 19.8%
- CC(C)c1nn(C)c(N(C)C)c1CNCc1cccc(CN(C)C)c1 — higher, 21.8%
- Cn1ncc(C(=O)O)c1C(=O)Nc1nc2ccc(Br)cc2s1 — lower, 6.27%
- COCCOCC(=O)N1CCc2cc(Cl)cc(Cl)c2C1 — lower, 1.86%
- CCSCc1nc(O)c2nnn(C3CCN(Cc4ccco4)CC3)c2n1 — higher, 32.5%
- Cc1ccc(C)c(C(=O)N2CCC3(CCC(=O)N(CC(N)=O)C3)CC2)c1 — lower, 15.2%
- Cn1cc(C(=O)N2CCN(c3ncccn3)CC2)ccc1=O — higher, 28.8%
- CN(CC1CCOC1)S(=O)(=O)c1cccc(C(=O)N2CCCCCC2)c1 (configuration not stated) — lower, -7.57%
- Cc1ncnc2c1CCN(C(=O)Cc1cccc(F)c1)CC2 — higher, 36.4%
- O=C(Cc1cccc(F)c1)N1CCc2ncnc(NC3CCC3)c2CC1 — higher, 53%
- CCS(=O)(=O)N1CCc2ncnc(C)c2CC1 — higher, 42.3%
- CCOc1ncnc2c1CCN(S(=O)(=O)CC)CC2 — higher, 30.5%
- COc1ncnc2c1CCN(C(=O)NCc1cccc(F)c1)CC2 — lower, 17.2%
- O=C(Cc1cccc(F)c1)N1CCc2ncnc(NC3CC3)c2CC1 — lower, 14%
- COc1ncnc2c1CCN(C(=O)Cc1cccc(F)c1)CC2 — higher, 52.6%
- CCS(=O)(=O)N1CCc2ncnc(OC)c2CC1 — higher, 79.2%
- O=C(Cc1cccc(F)c1)N1CCc2ncnc(N3CCCC3)c2CC1 — lower, -13.9%
- Cc1ccc(CN2CCOCC2c2[nH]ncc2C)cn1 (configuration not stated) — lower, 13.635%
- CCC(c1ccccc1)c1nn2c(CN(CC)CC)nnc2s1 (configuration not stated) — higher, 23.1%
- CCC(=O)NCCc1cc2nc(-c3ccncc3)ccn2n1 — lower, 21.4%
- COCC(C)NC(=O)c1cc(C)n(-c2cccc(OC)c2)c1C (configuration not stated) — higher, 35.9%
- CN1C(=O)CCCC12CCCN(C(=O)c1cccc(C(F)(F)F)c1)C2 (configuration not stated) — higher, 40.8%
- CSCC[C@H](NC(C)=O)c1nc(CCc2ccccc2)n[nH]1 — lower, -47.9%
- CCC=C(C)C(=O)NCc1ccc(OC)nc1 — lower, -0.514%
- Cc1ccccc1-c1noc(CN2CCc3nn(C)c(=O)cc3C2)n1 — lower, 7.08%
- CCOCC(O)CN1CCN(C(=O)Cc2cccc(C)c2)CC1 (configuration not stated) — lower, -52.95%
- O=C(Cc1ccccc1Cl)N1CCN(CC(O)COCCO)CC1 (configuration not stated) — higher, 57.85%
- CCOCC(O)CN1CCN(C(=O)Cc2ccccc2Cl)CC1 (configuration not stated) — higher, 25.6%
- CCC(O)CN1CCN(C(=O)Cc2ccccc2Cl)CC1 (configuration not stated) — lower, 18.625%
- CCOCC(O)CN1CCN(C(=O)Cc2ccc3c(c2)CCO3)CC1 (configuration not stated) — lower, 9.25%
- CCOCC(O)CN1CCN(C(=O)Cc2ccc3c(c2)CCC3)CC1 (configuration not stated) — higher, 51.5%
- O=C(c1cnccn1)N1CCCC2(CCN(Cc3cccnc3)C2)C1 (configuration not stated) — lower, -19.5%
- O=C(c1cncc(NCC2COc3ccccc3C2)n1)N1CCCCC1 (configuration not stated) — lower, 0.348%
- CC(C)Cc1nc(OCC(=O)O)c(C#N)c2c1CCCC2 — higher, 43.4%
- CC(C)Cc1nc(OCC(N)=O)c(C#N)c2c1CCC2 — lower, 16.6%
- CC(C)Cc1nc(OCC(N)=O)c(C#N)c2c1CCCC2 — higher, 51%
- C[C@@H]1C[C@H](C(F)(F)F)n2nc(C3CCN(C(=O)C(C)(C)C)CC3)cc2N1 — lower, 8.72%
- O=C(NCc1cccnc1)C1=NOC2(CCN(C(=O)N3CCCC3)C2)C1 (configuration not stated) — lower, -50.9%
- CN(CCc1nc2cc(Cl)ccc2[nH]1)C(=O)c1ncn[nH]1 — lower, 16.5%
- CCNc1ncc(C(=O)N(C)CCc2nc3cc(Cl)ccc3[nH]2)cn1 — higher, 41.5%
- CCc1ncc(C(=O)N(C)CCc2nc3cc(OC)ccc3[nH]2)cn1 — higher, 59.1%
- CCn1cnnc1CNC(=O)c1ccc(Cl)cc1I — higher, 44.1%
- O=C1COC2(CCN(c3ccccn3)CC2)CN1 — lower, -23.3%
- COc1cc(N2CCC3(CC2)CNC(=O)CO3)ncn1 — lower, 16.6%
- O=C1COC2(CCN(c3ncccn3)CC2)CN1 — higher, 70%
- O=C1CCCCN1CCCC(=O)N1CCC2(CC1)[C@H](O)C[C@@H]2O — higher, 26.8%
- CN(CC(=O)Nc1cccnc1)CC1CCCN1c1cccnn1 (configuration not stated) — higher, 53.4%
- CC(=O)Nc1nc(CN(C)C2CCCN(c3cccnn3)C2)cs1 (configuration not stated) — higher, 31.2%
- CN(CC(=O)Nc1nncs1)CC1CCCN1c1cccnn1 (configuration not stated) — lower, 3.77%
- Cc1csc(NC(=O)CN(C)CC2CCCN2c2cccnn2)n1 (configuration not stated) — higher, 48.5%
- CN(CC(=O)Nc1ccncc1)CC1CCCN1c1cccnn1 (configuration not stated) — higher, 41.4%
- CC(=O)Nc1nc(CN(C)CC2CCCN2c2cccnn2)cs1 (configuration not stated) — higher, 51.7%
- Cc1noc(C)c1CCC(=O)N[C@@H]1CCC[C@@H](Oc2cccnc2)[C@@H]1O — lower, -27.1%
- CS(=O)(=O)c1ccccc1C(=O)NCCCN1CCc2ccccc2C1 — higher, 52.1%
- Cc1ccccc1C1(CNC(=O)c2ccc(S(C)(=O)=O)cc2)CC1 — higher, 30.3%
- CS(=O)(=O)c1cccc(C(=O)NCCCN2CCc3ccccc3C2)c1 — higher, 56.4%
- Cc1ccccc1C(=O)NCCCN1CCc2ccccc2C1 — higher, 25.6%
- Cc1ccccc1C1(CNC(=O)c2cccc(S(C)(=O)=O)c2)CC1 — lower, -8.22%
- O=C(NCCCN1CCc2ccccc2C1)c1ccccc1Br — lower, 5.03%
- O=C(NCCCN1CCc2ccccc2C1)c1ccccc1Cl — lower, -7.31%
- CS(=O)(=O)c1cccc(C(=O)NCC2(c3ccccc3)CC2)c1 — higher, 86.8%
